Test results as given in PubChem BioAssay AID1159580 (chemical genetic matrix, 2015).
Out of some 5,500 compounds screened, about 2,000 (36%) were called active. Inconclusive results (about 18%) are left out. Rule as the data show it: active = normalized growth mostly below about 0.91 (no sharp cut-off); inconclusive = no clear call, values can overlap the other calls; inactive = mostly above about 0.92. Some of the results follow.

Test: chemical genetic growth profiling, strain panel (AID 1159580);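 also: tested at 20 µM; growth read once vehicle control cultures reached saturation at 30 °C; 1 = growth at the plate median or of vehicle wells; lower values mean less growth of the strain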
Conditions: growth OD

Measured: normalized growth

C[C@]12CCC(=O)C=C1CCC1C2C(=O)C[C@@]2(C)C1CC[C@]2(O)C(=O)CO (stereo partly drawn)
inactive: S. cerevisiae deletion strains, locus YJL187C, strain SWE1, active compounds read low 1.01 | S. cerevisiae deletion strains, locus YJR043C, strain POL32, active compounds read low 1 | S. cerevisiae deletion strains, locus YJR066W, strain TOR1, active compounds read low 0.967 | S. cerevisiae deletion strains, locus YKL009W, strain mrt4, active compounds read low 1.06 | S. cerevisiae deletion strains, locus YKL068W, active compounds read low 1.01 | S. cerevisiae deletion strains, locus YKL085W, strain MDH1 (second series), active compounds read low 0.994 | S. cerevisiae deletion strains, locus YKL085W, strain MDH1, active compounds read low 0.994 | S. cerevisiae deletion strains, locus YKL160W, strain elf1, active compounds read low 1 | S. cerevisiae deletion strains, locus YKR001C, strain vps1, active compounds read low 0.998 | S. cerevisiae deletion strains, locus YKR026C, strain gcn3, active compounds read low 0.99 | S. cerevisiae deletion strains, locus YKR091W, strain srl3, active compounds read low 0.999 | S. cerevisiae deletion strains, locus YLL001W, strain dnm1, active compounds read low 1.03 | S. cerevisiae deletion strains, locus YLL026W, active compounds read low 1 | S. cerevisiae deletion strains, locus YLL041C, strain sdh2, active compounds read low 1.01 | S. cerevisiae deletion strains, locus YLR027C, strain aat2, active compounds read low 1.01 | S. cerevisiae deletion strains, locus YLR039C, strain RIC1, active compounds read low 1.01 | S. cerevisiae deletion strains, locus YLR058C, strain SHM2, active compounds read low 0.981 | S. cerevisiae deletion strains, locus YLR102C, strain apc9, active compounds read low 0.995 | S. cerevisiae deletion strains, locus YLR113W, strain HOG1, active compounds read low 0.951 | S. cerevisiae deletion strains, locus YLR221C, strain rsa3, active compounds read low 1 | S. cerevisiae deletion strains, locus YLR258W, strain gsy2, active compounds read low 1.01 | S. cerevisiae deletion strains, locus YLR262C, strain YPT6 (second series), active compounds read low 0.995 | S. cerevisiae deletion strains, locus YLR262C, strain YPT6, active compounds read low 1.03 | S. cerevisiae deletion strains, locus YLR268W, strain sec22, active compounds read low 1.05 | S. cerevisiae deletion strains, locus YLR320W, strain mms22, active compounds read low 0.988 | S. cerevisiae deletion strains, locus YLR330W, strain CHS5, active compounds read low 1 | S. cerevisiae deletion strains, locus YLR342W, strain FKS1 (second series), active compounds read low 1.03 | S. cerevisiae deletion strains, locus YLR342W, strain FKS1, active compounds read low 0.992 | S. cerevisiae deletion strains, locus YLR357W, strain rsc2, active compounds read low 0.993 | S. cerevisiae deletion strains, locus YLR370C, strain arc18, active compounds read low 1.01 | S. cerevisiae deletion strains, locus YLR371W, strain rom2, active compounds read low 1.01 | S. cerevisiae deletion strains, locus YLR384C, strain iki3, active compounds read low 1 | S. cerevisiae deletion strains, locus YLR418C, strain cdc73, active compounds read low 1.03 | S. cerevisiae deletion strains, locus YML016C, strain PPZ1, active compounds read low 1 | S. cerevisiae deletion strains, locus YML032C, strain rad52, active compounds read low 0.957 | S. cerevisiae deletion strains, locus YML120C, strain ndi1, active compounds read low 1.02 | S. cerevisiae deletion strains, locus YML124C, strain tub3, active compounds read low 1 | S. cerevisiae deletion strains, locus YMR058W, strain fet3, active compounds read low 0.998 | S. cerevisiae deletion strains, locus YMR078C, strain ctf18, active compounds read low 1 | S. cerevisiae deletion strains, locus YMR125W, strain sto1, active compounds read low 1 | S. cerevisiae deletion strains, locus YMR129W, active compounds read low 0.989 | S. cerevisiae deletion strains, locus YMR205C, strain PFK2, active compounds read low 0.987 | S. cerevisiae deletion strains, locus YMR223W, strain ubp8, active compounds read low 0.977 | S. cerevisiae deletion strains, locus YMR231W, strain pep5, active compounds read low 1.01 | S. cerevisiae deletion strains, locus YMR263W, strain SAP30, active compounds read low 1 | S. cerevisiae deletion strains, locus YMR307W, strain GAS1, active compounds read low 1.03 | S. cerevisiae deletion strains, locus YNL067W, strain RPL9B, active compounds read low 1 | S. cerevisiae deletion strains, locus YNL071W, strain lat1, active compounds read low 1.01 | S. cerevisiae deletion strains, locus YNL183C, strain NPR1, active compounds read low 0.926 | S. cerevisiae deletion strains, locus YNL209W, strain ssb2, active compounds read low 1 | S. cerevisiae deletion strains, locus YNL233W, strain BNI4, active compounds read low 0.994 | S. cerevisiae deletion strains, locus YNL248C, strain rpa49, active compounds read low 1 | S. cerevisiae deletion strains, locus YNL250W, strain rad50, active compounds read low 0.999 | S. cerevisiae deletion strains, locus YNL271C, strain bni1, active compounds read low 1 | S. cerevisiae deletion strains, locus YNL298W, strain CLA4, active compounds read low 1.02 | S. cerevisiae deletion strains, locus YNL307C, strain MCK1, active compounds read low 1.01 | S. cerevisiae deletion strains, locus YNL322C, strain KRE1 (second series), active compounds read low 1 | S. cerevisiae deletion strains, locus YNR049C, strain mso1, active compounds read low 1.01 | S. cerevisiae deletion strains, locus YNR052C, strain pop2, active compounds read low 1 | S. cerevisiae deletion strains, locus YOL012C, strain htz1 0.71 | S. cerevisiae deletion strains, locus YOL147C, strain pex11, active compounds read low 1.01 | S. cerevisiae deletion strains, locus YOR001W, strain rrp6, active compounds read low 1.01 | S. cerevisiae deletion strains, locus YOR061W, strain CKA2, active compounds read low 1.01 | S. cerevisiae deletion strains, locus YOR069W, strain VPS5, active compounds read low 1.01 | S. cerevisiae deletion strains, locus YOR070C, strain gyp1, active compounds read low 1.01 | S. cerevisiae deletion strains, locus YOR080W, strain dia2, active compounds read low 1 | S. cerevisiae deletion strains, locus YOR083W, strain WHI5, active compounds read low 1 | S. cerevisiae deletion strains, locus YOR106W, strain vam3, active compounds read low 1.01 | S. cerevisiae deletion strains, locus YOR136W, strain idh2, active compounds read low 1.01 | S. cerevisiae deletion strains, locus YOR144C, strain elg1, active compounds read low 1 | S. cerevisiae deletion strains, locus YOR184W, strain ser1, active compounds read low 1.03 | S. cerevisiae deletion strains, locus YOR231W, strain MKK1, active compounds read low 0.985 | S. cerevisiae deletion strains, locus YOR265W, strain rbl2, active compounds read low 1.02 | S. cerevisiae deletion strains, locus YOR270C, strain vph1, active compounds read low 1.04 | S. cerevisiae deletion strains, locus YOR290C, strain snf2, active compounds read low 0.964 | S. cerevisiae deletion strains, locus YOR316C, strain cot1, active compounds read low 1 | S. cerevisiae deletion strains, locus YPL051W, strain arl3, active compounds read low 1.02 | S. cerevisiae deletion strains, locus YPL055C, strain LGE1, active compounds read low 0.992 | S. cerevisiae deletion strains, locus YPL078C, strain atp4, active compounds read low 1.01 | S. cerevisiae deletion strains, locus YPL106C, strain sse1, active compounds read low 0.96 | S. cerevisiae deletion strains, locus YPL240C, strain hsp82, active compounds read low 0.981 | S. cerevisiae deletion strains, locus YPL256C, strain CLN2, active compounds read low 0.981 | S. cerevisiae deletion strains, locus YPR119W, strain clb2, active compounds read low 1 | S. cerevisiae deletion strains, locus YPR141C, strain kar3, active compounds read low 0.994 | S. cerevisiae deletion strains, locus YPR163C, strain tif3, active compounds read low 0.996 | S. cerevisiae deletion strains, locus YPR167C, strain met16, active compounds read low 1.01 | S. cerevisiae deletion strains, strain wtn01, active compounds read low 1.05 | S. cerevisiae strains, strain wild type, active compounds read low 0.995
